In PubChem BioAssay (NCATS):
Records with an inconclusive call do not appear. Calls of active or inactive are those of the source. Unless noted, calls follow the shape of the dose curve; as a rule, active = well fitted curve in the direction sought with a large enough effect; inconclusive = small, poorly fitted or top-dose-only effect, or another doubt; inactive = no such curve, though single readings can be large; an effect the other way counts as inactive or inconclusive.

Assays:
[1] = target: Lysosomal acid glucosylceramidase (Homo sapiens) (UniProt P04062); assay: Glucocerebrosidase-p2 (AID 348; in the data active = potency below about 10 µM; also: potency is read from the fitted curve at half-maximal effect); conditions: purified GBA, blue fluorogenic substrate, 40 min
Method in brief: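 Normal human glucocerebrosidase (0.2 nM) with blue fluorogenic substrate (80 uM final) in citrate/phosphate pH 5.9 with 10mM sodium taurocholate, 0.01% tween-20; 40 min RT, NaOH/glycine stop; fluorescence Ex 365/Em 440; AC50 from a titration from 0.6 nM upwards.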

[2] = AP1 Signaling Pathway (AID 357; active = well fitted curve in either direction with a large enough effect, not every such curve was filed as active;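 also: ME-180 reporter cells stimulated with EGF at its EC50 level; % is scaled to controls: 0 for no effect and ±100 for the full control effect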); conditions: ME-180 AP-1-bla reporter, EGF-induced, beta-lactamase ratio, 5 h; at 7.69 µM (top of the series) unless noted
Method in brief: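 AP-1-bla ME-180 cells, Opti-MEM + 0.5% dialyzed FBS, plated overnight 37 °C. Cpd titration + EC50 EGF, 5 h 37 °C. CCF4 2.5 h RT; ex 405, em 460/530 ratio → %activity, AC50.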

[3] = target: Cytochrome P450 1A2 (Homo sapiens) (UniProt P05177); assay: p450-cyp1a2 (AID 410; calls by dose curve; also: potency is read from the fitted curve at half-maximal effect); conditions: recombinant CYP1A2, luciferin-ME demethylation, luminescence; series mostly up to 57 µM
Method in brief: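 Luminescent demethylation readout: Luciferin-ME (100uM, equal to Km) turned over by 20nM CYP1A2 for 60 min at room temperature after NADPH regeneration addition, following 10 min compound preincubation. Normalization used 57 uM furafylline as full inhibition.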

[4] = NFAT Signaling Pathway (AID 444; active = well fitted curve in either direction with a large enough effect, not every such curve was filed as active;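 also: carbachol stimulus at about its EC50 of 1 µM final; % is scaled to controls: 0 for no effect and ±100 for the full control effect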); conditions: Jurkat NFAT-bla M1, carbachol, beta-lactamase ratio, 5 h; at 7.69 µM (top of the series) unless noted
Method in brief: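 Jurkat cells with NFAT-driven β-lactamase reporter and co-expressed M1 receptor, stimulated with carbachol (final 1 uM, ~EC50), compound titration, 5 h at 37 °C. CCF4 loaded 1 h at RT; 460/530 nm ratio gave %activity and AC50.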

[5] = Stat Signaling Pathway (AID 446; active = well fitted curve in either direction with a large enough effect, not every such curve was filed as active;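 also: ME-180 cervical cancer cells given 40 pM IL-6 alongside compound; SIE-controlled beta-lactamase reporter measured as 460/530 nm FRET emission ratio; % is scaled to controls: 0 for no effect and ±100 for the full control effect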); conditions: ME-180 SIE beta-lactamase reporter, IL-6 stimulated, 5 h; at 7.69 µM (top of the series) unless noted
Method in brief: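 FRET read-out (405 nm excitation, 460/530 nm emission) of a beta-lactamase reporter under a STAT-inducible element in ME-180 cervical carcinoma cells. Cells with compound receive 40 pM IL-6 for 5 h. Values are normalised to AC90 stimulation and AC90 JAK-inhibitor controls.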

[6] = target: Glucocorticoid receptor (Homo sapiens) (UniProt P04150); assay: GR-GFP Redistribution (AID 450;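 active = compounds whose dose series gives a full or clear partial fitted curve of increased nuclear translocation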; also: potency is read from the fitted curve at half-maximal effect); conditions: U2OS GR-GFP nuclear translocation, laser cytometry, 2 h
[7] = target: Glucocorticoid receptor (Homo sapiens) (UniProt P04150); assay: GR-EFC Redistribution (AID 451; calls by dose curve; also: potency is read from the fitted curve at half-maximal effect); conditions: CHO-K1 GR-EFC translocation, beta-gal luminescence, 2 h
Method in brief: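 CHO-K1 cells expressing nuclear EA and GR-ED fragments of b-gal; compounds titrated up to 46 uM final, 2 h at 37 C. GR nuclear translocation read as complemented b-gal luminescence after 1 h RT detection.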

[8] = target: Mitogen-activated protein kinase 10 (Mus musculus) (UniProt Q61831); assay: JNK3 AlphaScreen Assay (AID 530; active = well fitted curve in either direction with a large enough effect, not every such curve was filed as active;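 also: kinase came from lysate of stimulated human HepG2 cells; signal reports phosphorylation of biotinylated GST-cJun 1-79 at Ser73 with 10 µM ATP; % is scaled to controls: 0 for no effect and ±100 for the full control effect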); conditions: JNK3 lysate, c-Jun phosphorylation; series mostly up to 57.1 µM
Method in brief: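 Activity was read by AlphaScreen after JNK3-containing HepG2 lysate (cytokine pre-activated) phosphorylated biotinylated GST-cJun with 10 uM ATP at room temperature. Phospho-Ser73 cJun antibody with Protein-A acceptor beads provided detection.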

[9] = target: 3',5'-cyclic-AMP phosphodiesterase 4B (Homo sapiens) (UniProt Q07343); assay: qHTS Assay for Inhibitors of PDE-IV (AID 607; active = well fitted activation curve with a large enough effect in the main read-out, with a control signal flat, not every such curve was filed as active; also: % of control where 0% means no effect); conditions: HEK293 ACTOne CNG channel cells, membrane potential fluorescence; series mostly up to 22.9 µM
Method in brief: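 Cell-based read-out of cAMP via a modified cyclic nucleotide-gated channel and membrane potential dye (535/590 nm) in HEK293 cells expressing PDE4 endogenously. Compounds tested up to 22.9 uM final; 100 uM RO 20-1724 reference.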

[10] = target: Cytochrome P450 3A4 (Homo sapiens) (UniProt P08684); assay: qHTS Assay for Inhibitors and Substrates of Cytochrome P450 3A4 (AID 884); conditions: recombinant CYP3A4, Luciferin-PPXE luminescence; series mostly up to 57.1 µM; also: nearly all actives have a fitted effect of over 50% in size; also: potency is read from the fitted curve at half-maximal effect
Method in brief: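 Luminescent readout of luciferin produced by CYP3A4 (20 nM) dealkylation of Luciferin-PPXE, 25 uM (its KM). NADPH-driven reaction ran 60 min at RT after 10 min compound preincubation; data scaled to 57 uM ketoconazole as 100% inhibition.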

[11] = target: Cytochrome P450 3A4 (Homo sapiens) (UniProt P08684); assay: qHTS Assay for Activators of Cytochrome P450 3A4 (AID 885); conditions: recombinant CYP3A4, Luciferin-PPXE luminescence, 60 min; series mostly up to 57.1 µM; also: nearly all actives have a fitted effect of over 65% in size
Method in brief: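 Luminescent readout of luciferin formed from 25 uM Luciferin-PPXE (KM level) by 20 nM CYP3A4 in 200 mM KPO4, with 60 min NADPH-driven reaction at room temperature after 10 min compound exposure. Ketoconazole (57 uM) defined 100% inhibition.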

[12] = qHTS Assay for Lipid Storage Modulators (AID 1519; calls by dose curve); conditions: Drosophila S3 cells, BODIPY lipid droplet/cell ratio, laser cytometry, cells loaded with oleic acid; for activity change, negative = inhibition: at 57.5 µM (top of the series)
Method in brief: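 Cells seeded at 5,000 per well were treated with compounds over a concentration series and loaded with oleic acid (400 uM, as added). Lipid droplet fluorescence (488 nm excitation, 500-530 nm channel) was read by laser-scanning cytometry and normalized to 20 uM Triacsin C.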

[13] = target: Dual specificity protein kinase CLK4 (Homo sapiens) (UniProt Q9HAZ1); assay: qHTS Assay for Inhibitors of CDC-like Kinase 4 (ADP-FP Assay) (AID 1795); conditions: Transcreener ADP fluorescence polarization; series mostly up to 50 µM;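 also: recombinant human CLK4 phosphorylating RS repeat peptide at 1 µM ATP; % is scaled to controls: 0 for no effect and ±100 for the full control effect; nearly all actives have a fitted effect of over 60% in size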
Method in brief: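 Recombinant Clk4 (6.25 nM) phosphorylated 100 uM RS repeat peptide with 1 uM ATP in 25 mM Tris pH 7.5, 10 mM MgCl2, 0.5 mM EGTA, 2.5 mM DTT, 0.01% Triton X-100 for 1 h. ADP was detected by Transcreener ADP2 competitive fluorescence polarization after 30 min at room temperature.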

[14] = Primary qHTS for small molecule stabilizers of the endoplasmic reticulum resident proteome: Secreted ER Calcium Modulated Protein (SERCaMP) assay (AID 1508630); conditions: SH-SY5Y GLuc-SERCaMP (Gaussia luciferase released on ER calcium loss) secretion, thapsigargin, luminescence; series mostly up to 38.4 µM; also: % is scaled to controls: 0 for no effect and ±100 for the full control effect
Method in brief: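 The SH-SY5Y reporter protocol was run at 3 concentrations up to 38.3 uM (primary) or 11 concentrations (follow-up): 16 h compound, 100 nM thapsigargin for 4 h, then extracellular luciferase luminescence.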

[15] = target: Cytochrome P450 2C9 (Homo sapiens) (UniProt P11712); assay: qHTS Assay for Inhibitors and Substrates of Cytochrome P450 2C9 (AID 883); conditions: recombinant CYP2C9, luciferin-H luminescence, 60 min; series mostly up to 57.1 µM; also: % is scaled to controls: 0 for no effect and ±100 for the full control effect; nearly all actives have a fitted effect of over 60% in size
Method in brief: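 Human CYP2C9 (10nM) with Luciferin-H at 100uM (its KM) in 25mM KPO4; compound preincubated 10 min at 37C, then NADPH regeneration for 60 min at 37C. Luciferin read by luminescence after detection reagent; normalized to 57uM sulphaphenazole as full inhibition.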

[16] = Confirmation and Secondary Assay for Modulators of Hemoglobin Beta Chain Splicing at IVS2 654 locus (AID 910); conditions: HeLa EGFP-654 splicing reporter, GFP fluorescence, 48 h; series mostly up to 38.3 µM;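 also: HeLa cells stably carrying EGFP split by mutant beta-globin IVS2-654 intron; % of control where 0% means no effect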
Method in brief: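 HeLa cells stably expressing EGFP interrupted by β-globin IVS2-654 intron, seeded overnight in Opti-MEM/2% FCS, then treated 2 days at 37 °C. Restored splicing read as total peak GFP intensity per well by laser scanning cytometry (488 nm excitation, 500–520 nm emission); 500 nM antisense PNA as control.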

[17] = Confirmation and Secondary Assay for Modulators of Hemoglobin Beta Chain Splicing at IVS2 705 locus (AID 930); conditions: HeLa EGFP-705 splicing reporter, GFP fluorescence, 48 h; series mostly up to 38.3 µM;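 also: HeLa cells stably expressing the EGFP-705 splicing reporter; GFP fluorescence per well restored by corrected splicing of the IVS2-705 intron in EGFP; % of control where 0% means no effect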
Method in brief: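 Secondary splice-site specificity test uses HeLa expressing CMV-driven EGFP interrupted by IVS2-705; cells were treated 2 days at 37C with 500 nM antisense PNA as positive control.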

[18] = target: Ubiquitin carboxyl-terminal hydrolase 1 (Homo sapiens) (UniProt O94782); assay: Inhibitors of USP1/UAF1: Pilot qHTS (AID 504865); conditions: purified USP1/UAF1, Ub-rhodamine cleavage fluorescence; series mostly up to 54.9 µM;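 also: rhodamine fluorescence freed from ubiquitin-rhodamine substrate followed over time; top concentration of the series differs between compounds; % is scaled to controls: 0 for no effect and ±100 for the full control effect; nearly all actives have a fitted effect of over 35% in size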
Method in brief: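 USP1/UAF1 complex at 1 nM preincubated 15 min at room temperature with compound, then Ub-Rho substrate added at 150 nM final. Fluorescence (480/540 nm) read kinetically in 50 mM HEPES pH 7.8, 0.5 mM EDTA, 1 mM TCEP, 0.1 mg/ml BSA, 0.01% Tween-20.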

[19] = target: Cytochrome P450 2C19 (Homo sapiens) (UniProt P33261); assay: qHTS Assay for Inhibitors and Substrates of Cytochrome P450 2C19 (AID 899); conditions: recombinant CYP2C19, luciferin-H EGE luminescence; series mostly up to 57.1 µM; also: nearly all actives have a fitted effect of over 60% in size; also: potency is read from the fitted curve at half-maximal effect
Method in brief: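 5 nM human CYP2C19 with 10uM Luciferin-H EGE (at KM) in 50mM KPO4, compound preincubated 10 min at 37C, then NADPH regeneration for 60 min at 37C. Luciferin read by luminescence after detection reagent; normalized to 57uM ketoconazole as full inhibition.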

[20] = qHTS Assay for Identification of Small Molecule Agonists for Hypoxia Response Element Signaling Pathway (AID 914; active = well fitted activation curve with a large enough effect in the signal ratio, with a control signal flat, not every such curve was filed as active; the % refers to the signal ratio; also: % of control where 0% means no effect); conditions: ME-180 (cervical carcinoma) HRE-bla reporter, beta-lactamase ratio, CoCl2, 17 h; activation: stronger effect = higher value
Method in brief: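 qHTS titration; ME-180 HRE-bla cells; EC50 CoCl2 co-treatment, 17 h at 37 degrees Celsius; CCF4 dye, ex 405nm, em 460nm and 530nm; %Activity from ratio; AC50.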

[21] = measured here: cell count channel max response
[22] = measured here: lipid channel max response

Chain of Ubiquitin carboxyl-terminal hydrolase 1 (Homo sapiens) (O94782 whole entry, looked up): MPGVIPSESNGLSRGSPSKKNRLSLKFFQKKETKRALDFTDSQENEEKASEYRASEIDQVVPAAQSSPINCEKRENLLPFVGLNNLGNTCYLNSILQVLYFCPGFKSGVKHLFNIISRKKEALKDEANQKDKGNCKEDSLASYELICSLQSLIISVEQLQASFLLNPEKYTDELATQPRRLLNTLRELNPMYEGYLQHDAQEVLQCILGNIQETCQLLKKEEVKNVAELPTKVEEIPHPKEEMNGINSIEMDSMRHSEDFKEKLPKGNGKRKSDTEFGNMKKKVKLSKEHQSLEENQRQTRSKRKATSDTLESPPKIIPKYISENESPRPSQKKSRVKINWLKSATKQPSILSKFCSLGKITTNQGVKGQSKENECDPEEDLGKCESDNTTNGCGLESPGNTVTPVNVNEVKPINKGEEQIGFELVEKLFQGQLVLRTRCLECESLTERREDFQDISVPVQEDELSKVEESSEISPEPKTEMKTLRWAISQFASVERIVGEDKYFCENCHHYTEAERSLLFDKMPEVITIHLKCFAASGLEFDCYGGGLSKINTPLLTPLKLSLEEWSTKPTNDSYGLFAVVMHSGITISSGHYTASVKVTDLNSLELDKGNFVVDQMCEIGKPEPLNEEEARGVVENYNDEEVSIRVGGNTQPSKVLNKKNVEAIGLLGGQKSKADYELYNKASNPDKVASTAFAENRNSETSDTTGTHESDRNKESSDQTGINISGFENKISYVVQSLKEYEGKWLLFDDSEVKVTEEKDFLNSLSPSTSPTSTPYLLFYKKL
Chain of Dual specificity protein kinase CLK4 (Homo sapiens) (Q9HAZ1 whole entry, looked up): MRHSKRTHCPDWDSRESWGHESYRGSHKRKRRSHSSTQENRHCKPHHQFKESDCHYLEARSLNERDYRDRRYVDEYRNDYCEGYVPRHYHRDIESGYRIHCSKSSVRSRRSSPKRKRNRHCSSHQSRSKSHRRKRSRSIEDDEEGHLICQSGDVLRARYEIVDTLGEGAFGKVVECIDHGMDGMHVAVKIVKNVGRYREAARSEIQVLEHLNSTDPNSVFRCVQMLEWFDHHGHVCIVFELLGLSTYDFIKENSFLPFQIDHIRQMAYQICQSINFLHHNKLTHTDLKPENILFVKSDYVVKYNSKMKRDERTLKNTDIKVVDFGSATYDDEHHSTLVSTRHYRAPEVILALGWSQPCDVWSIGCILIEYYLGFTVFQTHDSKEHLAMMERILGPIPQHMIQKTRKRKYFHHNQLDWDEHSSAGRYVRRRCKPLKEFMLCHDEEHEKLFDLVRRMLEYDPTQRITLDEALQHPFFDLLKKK
Chain of Lysosomal acid glucosylceramidase (Homo sapiens) (P04062 whole entry, looked up): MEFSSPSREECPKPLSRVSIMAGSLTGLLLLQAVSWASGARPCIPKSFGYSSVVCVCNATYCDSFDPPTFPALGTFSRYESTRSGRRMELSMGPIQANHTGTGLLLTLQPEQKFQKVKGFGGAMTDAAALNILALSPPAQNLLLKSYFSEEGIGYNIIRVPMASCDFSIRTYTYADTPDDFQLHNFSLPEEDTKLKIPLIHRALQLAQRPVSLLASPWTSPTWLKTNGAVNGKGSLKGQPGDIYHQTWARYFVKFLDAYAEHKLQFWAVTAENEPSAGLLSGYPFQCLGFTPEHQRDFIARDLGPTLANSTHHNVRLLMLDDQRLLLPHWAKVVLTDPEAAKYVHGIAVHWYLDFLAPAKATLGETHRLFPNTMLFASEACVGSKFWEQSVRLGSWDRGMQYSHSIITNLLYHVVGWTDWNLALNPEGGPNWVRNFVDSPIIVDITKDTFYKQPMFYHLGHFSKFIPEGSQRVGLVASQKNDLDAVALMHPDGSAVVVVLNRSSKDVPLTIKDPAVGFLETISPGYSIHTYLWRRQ
Chain of 3',5'-cyclic-AMP phosphodiesterase 4B (Homo sapiens) (Q07343 whole entry, looked up): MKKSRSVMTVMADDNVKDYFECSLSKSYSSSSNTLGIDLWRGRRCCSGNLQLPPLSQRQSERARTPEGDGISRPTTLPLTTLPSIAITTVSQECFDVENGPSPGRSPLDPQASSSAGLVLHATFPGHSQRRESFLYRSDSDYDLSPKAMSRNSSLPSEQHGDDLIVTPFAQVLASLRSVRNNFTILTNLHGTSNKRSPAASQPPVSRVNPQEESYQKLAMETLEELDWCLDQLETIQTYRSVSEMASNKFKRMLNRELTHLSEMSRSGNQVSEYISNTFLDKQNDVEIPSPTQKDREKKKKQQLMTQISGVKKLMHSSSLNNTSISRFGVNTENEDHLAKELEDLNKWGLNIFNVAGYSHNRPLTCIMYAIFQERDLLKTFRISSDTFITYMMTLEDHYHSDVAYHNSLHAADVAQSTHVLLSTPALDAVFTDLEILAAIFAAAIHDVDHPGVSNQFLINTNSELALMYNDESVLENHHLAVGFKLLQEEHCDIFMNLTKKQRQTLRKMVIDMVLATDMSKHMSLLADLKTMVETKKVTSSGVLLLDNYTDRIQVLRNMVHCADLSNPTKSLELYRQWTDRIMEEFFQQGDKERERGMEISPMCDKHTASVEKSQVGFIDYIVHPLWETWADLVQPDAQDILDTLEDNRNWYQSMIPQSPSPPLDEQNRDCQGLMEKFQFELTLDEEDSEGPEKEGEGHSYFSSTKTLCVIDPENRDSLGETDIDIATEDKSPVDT
Chain of Cytochrome P450 3A4 (Homo sapiens) (P08684 whole entry, looked up): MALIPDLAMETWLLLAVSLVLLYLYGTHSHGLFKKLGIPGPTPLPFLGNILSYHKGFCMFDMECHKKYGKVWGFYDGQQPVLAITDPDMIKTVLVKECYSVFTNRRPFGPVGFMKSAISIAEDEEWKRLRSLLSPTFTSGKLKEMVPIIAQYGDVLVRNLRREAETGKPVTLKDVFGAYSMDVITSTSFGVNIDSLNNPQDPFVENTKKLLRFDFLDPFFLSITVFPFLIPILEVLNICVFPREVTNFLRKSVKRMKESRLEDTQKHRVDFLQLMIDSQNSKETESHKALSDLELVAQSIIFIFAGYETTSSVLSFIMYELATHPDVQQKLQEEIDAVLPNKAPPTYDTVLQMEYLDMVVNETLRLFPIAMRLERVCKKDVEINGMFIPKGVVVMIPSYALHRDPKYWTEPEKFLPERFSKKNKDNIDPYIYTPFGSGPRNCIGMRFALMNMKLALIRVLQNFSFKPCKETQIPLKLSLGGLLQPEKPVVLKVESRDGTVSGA
Chain of Glucocorticoid receptor (Homo sapiens) (P04150 whole entry, looked up, the tested form may be a part): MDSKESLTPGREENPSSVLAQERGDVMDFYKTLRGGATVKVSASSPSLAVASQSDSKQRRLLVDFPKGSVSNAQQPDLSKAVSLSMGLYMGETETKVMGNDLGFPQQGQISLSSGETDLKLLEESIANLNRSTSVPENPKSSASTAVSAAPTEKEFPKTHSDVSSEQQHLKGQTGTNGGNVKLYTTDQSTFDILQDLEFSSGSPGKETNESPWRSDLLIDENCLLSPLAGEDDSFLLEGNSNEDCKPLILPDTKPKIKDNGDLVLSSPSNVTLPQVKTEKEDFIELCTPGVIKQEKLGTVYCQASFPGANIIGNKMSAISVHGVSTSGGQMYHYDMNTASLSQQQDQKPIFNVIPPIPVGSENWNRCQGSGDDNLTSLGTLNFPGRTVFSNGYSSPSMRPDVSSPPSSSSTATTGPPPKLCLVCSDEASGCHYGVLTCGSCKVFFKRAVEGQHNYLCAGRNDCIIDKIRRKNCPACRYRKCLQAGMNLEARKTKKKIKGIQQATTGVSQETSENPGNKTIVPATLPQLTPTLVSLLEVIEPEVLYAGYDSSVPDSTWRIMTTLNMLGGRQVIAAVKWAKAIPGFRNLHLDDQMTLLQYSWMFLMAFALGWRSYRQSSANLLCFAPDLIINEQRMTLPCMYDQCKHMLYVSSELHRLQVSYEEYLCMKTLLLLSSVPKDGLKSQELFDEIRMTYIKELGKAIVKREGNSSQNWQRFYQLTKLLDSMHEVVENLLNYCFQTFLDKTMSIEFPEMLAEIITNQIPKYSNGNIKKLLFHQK
Chain of Cytochrome P450 1A2 (Homo sapiens) (P05177 whole entry, looked up): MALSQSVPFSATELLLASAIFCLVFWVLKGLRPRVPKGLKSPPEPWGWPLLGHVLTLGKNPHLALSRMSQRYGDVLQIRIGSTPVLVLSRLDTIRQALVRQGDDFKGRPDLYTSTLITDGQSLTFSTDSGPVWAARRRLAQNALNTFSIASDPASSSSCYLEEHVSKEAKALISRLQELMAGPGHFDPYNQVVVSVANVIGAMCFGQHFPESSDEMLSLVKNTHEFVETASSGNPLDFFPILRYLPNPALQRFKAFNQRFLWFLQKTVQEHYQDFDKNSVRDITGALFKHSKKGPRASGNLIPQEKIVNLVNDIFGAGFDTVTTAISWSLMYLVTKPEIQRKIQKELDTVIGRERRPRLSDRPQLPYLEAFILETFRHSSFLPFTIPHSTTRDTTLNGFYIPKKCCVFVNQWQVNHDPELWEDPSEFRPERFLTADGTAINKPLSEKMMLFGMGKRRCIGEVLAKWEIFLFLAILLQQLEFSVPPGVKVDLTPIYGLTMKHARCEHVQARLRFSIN
Chain of Cytochrome P450 2C19 (Homo sapiens) (P33261 whole entry, looked up): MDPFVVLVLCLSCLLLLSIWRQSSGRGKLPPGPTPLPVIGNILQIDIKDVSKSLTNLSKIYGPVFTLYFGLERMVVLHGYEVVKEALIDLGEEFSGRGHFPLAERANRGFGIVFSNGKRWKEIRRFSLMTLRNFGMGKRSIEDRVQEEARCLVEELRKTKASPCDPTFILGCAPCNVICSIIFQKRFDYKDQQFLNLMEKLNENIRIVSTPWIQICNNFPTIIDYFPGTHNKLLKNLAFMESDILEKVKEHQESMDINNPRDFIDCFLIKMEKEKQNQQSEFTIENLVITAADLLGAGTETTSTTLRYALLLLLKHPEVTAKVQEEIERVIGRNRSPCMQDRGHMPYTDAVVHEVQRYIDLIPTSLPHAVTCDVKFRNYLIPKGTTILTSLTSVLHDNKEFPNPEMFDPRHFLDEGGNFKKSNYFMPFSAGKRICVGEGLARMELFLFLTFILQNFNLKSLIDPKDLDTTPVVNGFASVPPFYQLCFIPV

COc1ccccc1CNc1ncncc1-c1cccnc1
inactive: Potency [1] > 11.4 µM | activity change, negative = inhibition [2] 3.62% | activity change, negative = inhibition [4] 2.12% | activity, negative = inhibition [5] 5.57% | Potency [6] > 46 µM | Potency [7] > 46 µM | outcome [8] | Potency [9] | Potency [11] | activity change, negative = inhibition [12] 3.76% | Potency [13] | Potency [14]
11.7%: max response [12, 21]
13.8%: max response [12, 22]
active: Potency [3] 0.794 µM | Potency [10] 0.794 µM

CN(C)Cc1ccccc1-c1cc(NC2CC2)ncn1
inactive: Potency [1] > 11.4 µM | activity change, negative = inhibition [2] -5.78% | activity change, negative = inhibition [4] -10% | activity, negative = inhibition [5] 12.3% | Potency [6] > 46 µM | Potency [7] > 46 µM | outcome [8] | Potency [9] | activity change, negative = inhibition [15] 5.15% [at 2.29 µM] | Potency [11] | outcome [16] | outcome [17] | activity change, negative = inhibition [12] 8.29% | Potency [18] | Potency [14]
13%: max response [12, 21]
active: Potency [3] 12.6 µM
22.4%: max response [12, 22]

CCNc1ncc2nc(C)c(=O)n(-c3ccc(OC)cc3)c2n1
active: Potency [3] 15.8 µM
inactive: Potency [1] > 11.4 µM | activity change, negative = inhibition [2] -29.8% | activity, negative = inhibition [5] -9.6% | Potency [6] > 9.22 µM | outcome [8] | Potency [15] | Potency [10] | Potency [19] | activation [20] -10.1% | activity change, negative = inhibition [12] 4.59% | Potency [13] | Potency [14]
11.9%: max response [12, 21]
15%: max response [12, 22]

COc1ccc(-c2nc3cnc(Nc4cccc(OC)c4)nc3n(C)c2=O)cc1
2.92%: max response [12, 22]
inactive: Potency [1] > 11.4 µM | activity change, negative = inhibition [2] -11.9% | activity change, negative = inhibition [4] -14.3% | activity, negative = inhibition [5] 0.85% | Potency [6] > 9.22 µM | Potency [7] > 46 µM | outcome [8] | Potency [9] | activity change, negative = inhibition [12] 1.51% | Potency [13] | Potency [18] | Potency [14]
2.29%: max response [12, 21]

COc1cccc(Nc2ncc3nc(-c4cn(C)c5ccccc45)c(=O)n(CCC#N)c3n2)c1
inactive: Potency [1] > 11.4 µM | activity change, negative = inhibition [2] -25.6% | activity change, negative = inhibition [4] -5.99% | activity, negative = inhibition [5] -9.25% | Potency [6] > 9.22 µM | Potency [7] > 46 µM | outcome [8] | Potency [9] | Potency [11] | activity change, negative = inhibition [12] 2.44% | Potency [13] | Potency [18] | Potency [14]
active: Potency [3] 20 µM
27%: max response [12, 21]
27.4%: max response [12, 22]

COc1ccc(CNc2cc(-c3ccccc3Cl)ncn2)c(OC)c1
active: Potency [10] 6.31 µM | Potency [19] 2 µM
25%: max response [12, 22]
19.5%: max response [12, 21]
inactive: Potency [1] > 11.4 µM | activity change, negative = inhibition [2] -3.31% | activity change, negative = inhibition [4] -0.814% | activity, negative = inhibition [5] 7.16% | Potency [6] > 46 µM | Potency [7] > 46 µM | outcome [8] | Potency [11] | activity change, negative = inhibition [12] 5.7% | Potency [13] | Potency [14]
